Where “and” joins values, the source holds several entries; their conditions need not be identical. Equal values may be shown once. Results filed as inconclusive are left out. Some compounds were tested as several samples or in several runs, with calls that do not always agree. Calls of active or inactive are those of the source. The calls were made as follows, unless noted: active = hit-call score of the fitted dose curve at least 0.9, where 1 is the maximum; inconclusive = response in the unintended direction; inactive = score below 0.9.
Columns and labels:
[1] = ATG_TAL_CIS: Attagene CIS-FACTORIAL HepG2 Assay for human TAL Basal Promoter (AID 2282966; active = hit-call score of the fitted dose curve at least 0.9, where 1 is the maximum; inactive = score below 0.9;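 also: background control endpoint measuring basal TAL promoter reporter mRNA not a specific factor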); settings: HepG2 Attagene cis-factorial TAL promoter reporter; actives raise or lower the signal
Summary of the method: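 HepG2, transient MRTU transfection, 24 h compound exposure; RNA → oligo(dT) RT → PCR → 6-FAM primer extension → HpaI digest → CE fluorescence. Bidirectional curve fit vs DMSO. Background-control readout.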

[2] = ATG_TGFb_CIS: Attagene CIS-FACTORIAL HepG2 Assay for human Transforming Growth Factor (TGF) (AID 2282967; active = hit-call score of the fitted dose curve at least 0.9, where 1 is the maximum; inactive = score below 0.9); settings: HepG2 Attagene CIS TGFb reporter, mRNA transcription; actives raise or lower the signal
Summary of the method: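 Endogenous TGFB1-linked transcription factor activity read as reporter mRNA via RT-PCR and capillary electrophoresis, 24 h after dosing transiently transfected HepG2 cells. Gain or loss of signal fitted relative to DMSO.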

[3] = ATG_VDRE_CIS: Attagene CIS-FACTORIAL HepG2 Assay for human Vitamin D Receptor Element (VDRE) (AID 2282968; active = hit-call score of the fitted dose curve at least 0.9, where 1 is the maximum; inactive = score below 0.9); settings: HepG2 VDRE cis-reporter transcription, actives raise or lower the signal
Summary of the method: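 Measures endogenous factor activity through cis-element-driven reporter transcripts in transiently transfected HepG2. Cells are treated 24 h; reporter mRNA is quantified by RT-PCR and capillary electrophoresis; fitting is bidirectional.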

[4] = target: Estrogen receptor (Homo sapiens) (UniProt P03372); test: ATG_ERa_TRANS: Attagene TRANS-FACTORIAL HepG2 Assay for human Estrogen Receptor alpha (ERa) (AID 2282970); settings: HepG2 Attagene TRANS ERa GAL4 reporter, mRNA
Summary of the method: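 Reporter mRNA induction after 24 hours, detected by fluorescent RT-PCR and capillary electrophoresis, gives the read-out. Cells are HepG2 transiently transfected with GAL4-UAS reporter transcription units responding to chimeric NR-Gal4. Activity is taken as gain of signal over DMSO baseline.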

[5] = target: X-box-binding protein 1 (Homo sapiens) (UniProt P17861); test: ATG_Xbp1_CIS: Attagene CIS-FACTORIAL HepG2 Assay for human X-box Binding Protein 1 (XBP1) (AID 2282972; active = hit-call score of the fitted dose curve at least 0.9, where 1 is the maximum; inactive = score below 0.9); settings: HepG2 XBP1 cis-element reporter, Attagene multiplex; actives raise or lower the signal
Summary of the method: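 Changes in reporter transcript abundance, read by RT-PCR and capillary electrophoresis, reflect endogenous transcription factor activity. Transfected HepG2 cells received compound for 24 hours; DMSO defined baseline for bidirectional analysis.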

[6] = ATG_M_06_TRANS: Attagene TRANS-FACTORIAL HepG2 Assay for M06 Transcription Factor (Internal Marker) (AID 2282983); settings: HepG2 Attagene TRANS M06 internal marker reporter
Summary of the method: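 Read-out: fluorescent reporter cDNA fragments resolved by capillary electrophoresis after RT-PCR and HpaI cut. Source cells were HepG2 carrying transfected multi-reporter GAL4 constructs, dosed 24 h. Increase over DMSO control analysed.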

[7] = target: Nuclear receptor subfamily 1 group I member 3 (Homo sapiens) (UniProt Q14994); test: ATG_CAR_TRANS: Attagene TRANS-FACTORIAL HepG2 Assay for human Constitutive Androstane Receptor (CAR) (AID 2282969); settings: HepG2 Attagene TRANS-FACTORIAL CAR reporter;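 also: activators raise reporter mRNA above DMSO so AC50 marks induction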
Summary of the method: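 Signal is reporter mRNA induction relative to DMSO, measured 24 h after dosing by RT-PCR with fluorescent primer extension and capillary electrophoresis. Human HepG2 liver cells carried transiently transfected chimeric NR-Gal4/GAL4-UAS reporter constructs.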

[8] = ATG_M_19_TRANS: Attagene TRANS-FACTORIAL HepG2 Assay for M19 Transcription Factor (Internal Marker) (AID 2282974); settings: HepG2 Attagene TRANS-FACTORIAL M19 internal marker reporter
Summary of the method: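 Using RT-PCR and capillary electrophoresis, reporter mRNA from transiently transfected human HepG2 cells was quantified following 24 h exposure; activity was fitted in the positive direction against DMSO.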

[9] = target: Estrogen-related receptor gamma (Homo sapiens) (UniProt P62508); test: ATG_ERRg_TRANS: Attagene TRANS-FACTORIAL HepG2 Assay for human Estrogen-Related Receptor gamma (ERRg) (AID 2282977); settings: HepG2 Attagene TRANS reporter, ERRg transactivation;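 also: hits increase reporter signal over DMSO so potencies reflect activators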
Summary of the method: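 Readout: fluorescent reporter-mRNA fragments resolved by capillary electrophoresis after RT-PCR and HpaI cut. Cells: transiently transfected HepG2 carrying GAL4-UAS reporters driven by exogenous NR-Gal4 chimeras, dosed 24 h. Activity fitted upward relative to DMSO baseline.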

[10] = target: Bile acid receptor (Homo sapiens) (UniProt Q96RI1); test: ATG_FXR_TRANS: Attagene TRANS-FACTORIAL HepG2 Assay for Farnesoid X Receptor (FXR) (AID 2282979); settings: HepG2 Attagene TRANS FXR-GAL4 reporter transcription;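 also: hits raise reporter mRNA above DMSO so AC50 marks FXR activation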
Summary of the method: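 Read-out: fluorescent reporter transcripts quantified by capillary electrophoresis after RT-PCR of total RNA. Source cells were HepG2 transiently carrying chimeric NR-GAL4 plus GAL4-UAS reporter units, dosed 24 h. Activity fitted upward relative to DMSO baseline.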

[11] = target: Oxysterols receptor LXR-alpha (Homo sapiens) (UniProt Q13133); test: ATG_LXRa_TRANS: Attagene TRANS-FACTORIAL HepG2 Assay for human Liver X Receptor alpha (LXRa) (AID 2282980); settings: HepG2 Attagene TRANS reporter, LXRa transactivation
Summary of the method: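 Read-out: reporter transcript levels by RT-PCR plus capillary electrophoresis, fluorescence intensity. Transiently transfected HepG2, exogenous NR-GAL4 chimera, GAL4-UAS reporters; 24 h compound exposure. Activity = increase over DMSO negative control.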

[12] = target: Oxysterols receptor LXR-beta (Homo sapiens) (UniProt P55055); test: ATG_LXRb_TRANS: Attagene TRANS-FACTORIAL HepG2 Assay for human Liver X Receptor beta (LXRb) (AID 2282981); settings: HepG2 Attagene TRANS GAL4-LXRb reporter, mRNA
Summary of the method: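 After 24 h of chemical treatment, transfected HepG2 cells yield total RNA; reporter cDNA is PCR-amplified, FAM-labelled, HpaI-cut and run on capillary electrophoresis. Signal reflects chimeric LXRb-Gal4 activity on GAL4-UAS reporters.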

[13] = target: Hepatocyte nuclear factor 4-alpha (Homo sapiens) (UniProt P41235); test: ATG_HNF4a_TRANS: Attagene TRANS-FACTORIAL HepG2 Assay for human Hepatocyte Nuclear Factor 4 alpha (HNF4a) (AID 2282982); settings: HepG2 HNF4a transactivation reporter, mRNA readout
Summary of the method: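 Multiplexed reporter assay: transfected HepG2, 24 h exposure, total RNA → oligo(dT) RT → PCR → 6-FAM extension → HpaI digest → CE fluorescence. DMSO = negative control.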

[14] = ATG_M_32_TRANS: Attagene TRANS-FACTORIAL HepG2 Assay for M32 Transcription Factor (Internal Marker) (AID 2282984); settings: HepG2 Attagene TRANS M32 internal marker reporter;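 also: transcript level of a background control reporter unit measured by RT-PCR and capillary electrophoresis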
Summary of the method: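 Cell-based TRANS-format assay in HepG2: exogenous chimeric GAL4 reporter units transiently expressed, compounds applied 24 h. Reporter mRNA detected by RT-PCR plus capillary electrophoresis; this readout is an internal background marker.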

[15] = target: Nuclear receptor subfamily 4 group A member 2 (Homo sapiens) (UniProt P43354); test: ATG_NURR1_TRANS: Attagene TRANS-FACTORIAL HepG2 Assay for human Nuclear Receptor Related Protein 1 (NURR1) (AID 2282985); settings: HepG2 Attagene TRANS reporter, mRNA readout
Summary of the method: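 Measures transcriptional activation by an exogenous NR-Gal4 chimera in transfected HepG2 liver cells. After 24 h, reporter RNA is reverse-transcribed, amplified and resolved by capillary electrophoresis; DMSO defines baseline.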

[16] = target: Glucocorticoid receptor (Homo sapiens) (UniProt P04150); test: ATG_GR_TRANS: Attagene TRANS-FACTORIAL HepG2 Assay for human Glucocorticoid Receptor (GR) (AID 2282978); settings: HepG2 Attagene TRANS GR reporter, mRNA transcription;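 also: activators score as hits since higher reporter transcript over DMSO is fitted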
Summary of the method: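 Exogenous NR-GAL4 fusion activity was assessed through induced GAL4-UAS reporter transcripts in transfected human HepG2 cells, quantified after 24 h by RT-PCR and fluorescent capillary electrophoresis with DMSO as baseline.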

[17] = target: Androgen receptor (Homo sapiens) (UniProt P10275); test: ATG_AR_TRANS: Attagene TRANS-FACTORIAL HepG2 Assay for human Androgen Receptor (AR) (AID 2282973); settings: HepG2 Attagene TRANS-FACTORIAL AR reporter transcription
Summary of the method: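 Readout is reporter transcript abundance, quantified by fluorescent RT-PCR products separated on capillary electrophoresis. Human HepG2 liver cells carried transiently transfected NR-Gal4 chimera plus GAL4-UAS reporter constructs and were dosed for 24 h; activity scored upward versus DMSO.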

[18] = ATG_GAL4_TRANS: Attagene TRANS-FACTORIAL HepG2 Assay for GAL4 (Internal Marker) (AID 2282976); settings: HepG2 Attagene TRANS GAL4 internal marker reporter
Summary of the method: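 RT-PCR/capillary electrophoresis readout of reporter mRNA. HepG2, transient MRTU transfection (GAL4-UAS reporters), 24 h compound exposure. Background-control endpoint, positive direction vs DMSO baseline.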

[19] = target: Steroid hormone receptor ERR1 (Homo sapiens) (UniProt P11474); test: ATG_ERRa_TRANS: Attagene TRANS-FACTORIAL HepG2 Assay for human Estrogen-Related Receptor alpha (ERRa) (AID 2282971); settings: HepG2 Attagene TRANS reporter, ERRa transactivation
Summary of the method: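 Transfected HepG2, 24 h dosing, ERRa-Gal4 chimera driving GAL4-UAS reporter. Readout: reporter mRNA via RT-PCR plus capillary electrophoresis (fluorescence). Positive direction vs DMSO control.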

[20] = ATG_Hpa5_TRANS: Attagene TRANS-FACTORIAL HepG2 Assay for human GAL4-Hpa5 Hepatocyte Transcription Factor Basal Promoter (AID 2282975); settings: HepG2 Attagene GAL4-Hpa5 transcription reporter;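 also: hits are increases in reporter mRNA over DMSO baseline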
Summary of the method: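 Gain-of-signal versus DMSO is fitted for reporter mRNA quantified by RT-PCR and capillary electrophoresis after 24 h exposure. This endpoint is an internal background marker in transiently transfected HepG2 cells carrying GAL4-UAS reporter units.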

Measured: AC50

Chain of Glucocorticoid receptor (Homo sapiens) (P04150 whole entry, looked up, the tested form may be a part): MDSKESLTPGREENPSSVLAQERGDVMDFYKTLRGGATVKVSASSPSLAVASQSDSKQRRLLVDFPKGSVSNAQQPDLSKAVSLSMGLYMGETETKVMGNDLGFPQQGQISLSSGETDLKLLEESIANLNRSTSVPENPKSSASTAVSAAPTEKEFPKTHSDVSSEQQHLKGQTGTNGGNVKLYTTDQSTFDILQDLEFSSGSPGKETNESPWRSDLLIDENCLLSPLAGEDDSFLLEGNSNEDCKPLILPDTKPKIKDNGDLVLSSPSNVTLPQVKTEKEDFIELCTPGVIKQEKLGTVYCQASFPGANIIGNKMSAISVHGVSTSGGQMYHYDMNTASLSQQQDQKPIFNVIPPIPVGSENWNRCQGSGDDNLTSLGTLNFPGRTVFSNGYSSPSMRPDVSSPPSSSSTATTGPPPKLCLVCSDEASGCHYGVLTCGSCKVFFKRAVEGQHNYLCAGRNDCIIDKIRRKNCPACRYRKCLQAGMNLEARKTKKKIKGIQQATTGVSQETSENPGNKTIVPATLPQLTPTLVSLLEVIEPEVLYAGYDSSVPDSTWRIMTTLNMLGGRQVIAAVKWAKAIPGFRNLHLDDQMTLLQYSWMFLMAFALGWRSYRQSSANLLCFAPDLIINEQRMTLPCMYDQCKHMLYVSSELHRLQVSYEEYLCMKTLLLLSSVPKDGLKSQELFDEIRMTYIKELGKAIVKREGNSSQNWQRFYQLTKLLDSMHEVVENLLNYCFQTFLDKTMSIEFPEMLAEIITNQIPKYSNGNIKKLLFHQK
Chain of Estrogen-related receptor gamma (Homo sapiens) (P62508 whole entry, looked up, the tested form may be a part): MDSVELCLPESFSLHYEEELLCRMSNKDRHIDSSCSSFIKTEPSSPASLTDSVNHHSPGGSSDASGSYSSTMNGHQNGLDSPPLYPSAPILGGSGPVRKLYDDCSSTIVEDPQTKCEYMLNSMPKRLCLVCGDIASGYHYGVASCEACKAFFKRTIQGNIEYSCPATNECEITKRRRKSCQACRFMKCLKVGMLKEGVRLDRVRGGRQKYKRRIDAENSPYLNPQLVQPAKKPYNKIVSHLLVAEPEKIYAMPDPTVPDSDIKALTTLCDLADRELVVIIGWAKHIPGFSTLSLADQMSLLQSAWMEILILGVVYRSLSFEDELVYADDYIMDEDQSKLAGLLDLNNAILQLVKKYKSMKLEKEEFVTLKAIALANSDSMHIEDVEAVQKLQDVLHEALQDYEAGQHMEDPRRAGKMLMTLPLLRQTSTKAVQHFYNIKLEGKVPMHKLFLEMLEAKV
Chain of Estrogen receptor (Homo sapiens) (P03372 whole entry, looked up, the tested form may be a part): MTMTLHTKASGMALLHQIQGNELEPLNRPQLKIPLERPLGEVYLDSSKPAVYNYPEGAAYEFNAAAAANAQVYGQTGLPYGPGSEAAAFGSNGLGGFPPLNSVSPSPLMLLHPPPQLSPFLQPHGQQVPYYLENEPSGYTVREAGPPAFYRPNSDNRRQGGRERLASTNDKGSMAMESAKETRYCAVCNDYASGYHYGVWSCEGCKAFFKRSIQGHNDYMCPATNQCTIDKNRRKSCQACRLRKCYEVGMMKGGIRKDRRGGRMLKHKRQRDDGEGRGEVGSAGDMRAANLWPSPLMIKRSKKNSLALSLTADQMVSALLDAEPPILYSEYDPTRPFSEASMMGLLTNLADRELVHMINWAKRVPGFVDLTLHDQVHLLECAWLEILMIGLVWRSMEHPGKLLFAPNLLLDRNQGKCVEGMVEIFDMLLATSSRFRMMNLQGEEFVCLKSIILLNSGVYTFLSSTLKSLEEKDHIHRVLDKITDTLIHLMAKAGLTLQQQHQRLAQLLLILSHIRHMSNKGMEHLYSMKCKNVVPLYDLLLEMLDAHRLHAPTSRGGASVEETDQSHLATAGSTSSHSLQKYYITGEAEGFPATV
Chain of Bile acid receptor (Homo sapiens) (Q96RI1 whole entry, looked up, the tested form may be a part): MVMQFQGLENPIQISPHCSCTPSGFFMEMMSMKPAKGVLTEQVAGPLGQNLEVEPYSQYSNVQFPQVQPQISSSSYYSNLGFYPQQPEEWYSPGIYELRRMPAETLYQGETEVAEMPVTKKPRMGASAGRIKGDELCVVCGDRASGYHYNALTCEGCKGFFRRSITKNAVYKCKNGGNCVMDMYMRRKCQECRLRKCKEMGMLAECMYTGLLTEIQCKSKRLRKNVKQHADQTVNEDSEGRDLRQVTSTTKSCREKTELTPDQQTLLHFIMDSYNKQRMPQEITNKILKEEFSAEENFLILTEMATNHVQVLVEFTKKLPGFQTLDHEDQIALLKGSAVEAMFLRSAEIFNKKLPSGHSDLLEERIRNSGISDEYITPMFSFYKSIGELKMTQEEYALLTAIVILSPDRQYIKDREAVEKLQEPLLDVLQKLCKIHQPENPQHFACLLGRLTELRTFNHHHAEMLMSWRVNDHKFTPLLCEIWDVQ
Chain of Oxysterols receptor LXR-beta (Homo sapiens) (P55055 whole entry, looked up, the tested form may be a part): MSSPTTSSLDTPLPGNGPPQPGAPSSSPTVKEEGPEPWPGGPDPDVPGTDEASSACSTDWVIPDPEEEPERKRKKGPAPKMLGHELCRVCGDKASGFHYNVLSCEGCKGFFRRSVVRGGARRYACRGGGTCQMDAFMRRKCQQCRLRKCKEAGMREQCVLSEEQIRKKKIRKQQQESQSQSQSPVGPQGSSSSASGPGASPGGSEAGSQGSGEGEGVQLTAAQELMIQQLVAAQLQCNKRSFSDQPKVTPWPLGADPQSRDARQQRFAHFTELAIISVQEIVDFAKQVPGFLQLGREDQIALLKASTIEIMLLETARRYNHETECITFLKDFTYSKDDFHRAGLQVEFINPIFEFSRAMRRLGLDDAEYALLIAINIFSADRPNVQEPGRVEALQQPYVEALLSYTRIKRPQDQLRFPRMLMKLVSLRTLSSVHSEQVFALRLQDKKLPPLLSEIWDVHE
Chain of X-box-binding protein 1 (Homo sapiens) (P17861 whole entry, looked up): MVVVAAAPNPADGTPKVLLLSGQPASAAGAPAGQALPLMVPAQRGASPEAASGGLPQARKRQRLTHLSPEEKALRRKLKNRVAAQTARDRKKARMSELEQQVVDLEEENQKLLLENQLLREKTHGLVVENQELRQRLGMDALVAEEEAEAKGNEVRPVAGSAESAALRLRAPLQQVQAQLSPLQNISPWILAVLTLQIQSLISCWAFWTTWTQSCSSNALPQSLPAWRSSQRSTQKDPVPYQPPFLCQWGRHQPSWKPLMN
Chain of Hepatocyte nuclear factor 4-alpha (Homo sapiens) (P41235 whole entry, looked up): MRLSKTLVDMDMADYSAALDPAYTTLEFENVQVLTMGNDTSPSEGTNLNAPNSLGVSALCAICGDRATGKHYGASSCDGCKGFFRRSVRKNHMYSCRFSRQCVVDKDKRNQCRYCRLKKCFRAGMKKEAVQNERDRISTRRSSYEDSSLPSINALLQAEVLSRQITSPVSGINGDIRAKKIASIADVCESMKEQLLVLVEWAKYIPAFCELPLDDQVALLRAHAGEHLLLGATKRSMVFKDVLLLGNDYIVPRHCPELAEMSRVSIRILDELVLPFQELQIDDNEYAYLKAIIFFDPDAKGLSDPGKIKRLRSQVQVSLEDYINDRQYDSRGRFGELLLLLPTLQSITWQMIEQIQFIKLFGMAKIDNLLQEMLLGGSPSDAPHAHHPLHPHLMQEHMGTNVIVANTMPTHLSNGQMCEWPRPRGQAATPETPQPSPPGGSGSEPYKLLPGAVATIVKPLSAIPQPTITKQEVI
Chain of Oxysterols receptor LXR-alpha (Homo sapiens) (Q13133 whole entry, looked up, the tested form may be a part): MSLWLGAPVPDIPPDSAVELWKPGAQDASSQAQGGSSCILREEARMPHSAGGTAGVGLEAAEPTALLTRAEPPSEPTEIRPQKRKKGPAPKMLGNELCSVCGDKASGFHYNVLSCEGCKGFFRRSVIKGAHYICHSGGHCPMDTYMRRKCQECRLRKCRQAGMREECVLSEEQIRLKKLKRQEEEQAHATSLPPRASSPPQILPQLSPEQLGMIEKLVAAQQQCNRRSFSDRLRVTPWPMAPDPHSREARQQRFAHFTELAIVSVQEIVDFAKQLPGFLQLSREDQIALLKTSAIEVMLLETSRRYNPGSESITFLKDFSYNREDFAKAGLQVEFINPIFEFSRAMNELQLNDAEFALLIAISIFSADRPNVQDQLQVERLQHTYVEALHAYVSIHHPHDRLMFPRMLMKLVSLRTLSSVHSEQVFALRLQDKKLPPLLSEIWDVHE
Chain of Nuclear receptor subfamily 4 group A member 2 (Homo sapiens) (P43354 whole entry, looked up, the tested form may be a part): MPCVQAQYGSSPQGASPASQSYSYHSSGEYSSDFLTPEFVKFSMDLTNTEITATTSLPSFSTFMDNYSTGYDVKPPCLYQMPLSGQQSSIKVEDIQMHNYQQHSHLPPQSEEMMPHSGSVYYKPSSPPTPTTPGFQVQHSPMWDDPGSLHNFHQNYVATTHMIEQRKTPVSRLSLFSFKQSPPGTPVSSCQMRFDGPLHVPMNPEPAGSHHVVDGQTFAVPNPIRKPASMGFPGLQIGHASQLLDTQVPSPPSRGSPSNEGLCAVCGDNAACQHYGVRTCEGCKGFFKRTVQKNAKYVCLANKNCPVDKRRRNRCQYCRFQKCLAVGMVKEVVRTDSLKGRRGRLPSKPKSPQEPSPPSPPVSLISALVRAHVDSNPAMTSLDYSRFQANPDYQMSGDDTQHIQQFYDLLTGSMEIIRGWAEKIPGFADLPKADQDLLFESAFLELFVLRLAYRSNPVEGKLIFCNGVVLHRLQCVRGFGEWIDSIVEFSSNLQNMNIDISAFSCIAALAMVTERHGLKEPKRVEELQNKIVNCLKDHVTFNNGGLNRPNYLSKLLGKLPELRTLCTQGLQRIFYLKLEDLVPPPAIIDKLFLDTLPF
Chain of Nuclear receptor subfamily 1 group I member 3 (Homo sapiens) (Q14994 whole entry, looked up, the tested form may be a part): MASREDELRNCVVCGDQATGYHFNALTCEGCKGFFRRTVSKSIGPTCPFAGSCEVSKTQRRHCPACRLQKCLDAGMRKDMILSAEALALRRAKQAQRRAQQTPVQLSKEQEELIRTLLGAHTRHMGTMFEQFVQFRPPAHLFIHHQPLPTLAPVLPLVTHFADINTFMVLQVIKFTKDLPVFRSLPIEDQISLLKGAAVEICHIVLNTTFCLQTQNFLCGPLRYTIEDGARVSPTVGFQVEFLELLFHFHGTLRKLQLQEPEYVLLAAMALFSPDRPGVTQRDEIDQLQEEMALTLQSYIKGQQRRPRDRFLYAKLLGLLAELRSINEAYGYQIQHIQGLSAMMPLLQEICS

Cc1cccc([N+](=O)[O-])c1
inactive: [1] | [2] | [3] | [4] | [5] | [6]

CCC(C)(c1ccc(O)cc1)c1ccc(O)cc1
active: [5] 54.8 µM and 52.7 µM and 16.7 µM
inactive: [1] | [2] | [7] | [5] | [8] | [9] | [10] | [11] | [12] | [13] | [6] | [14] | [15]

CCOCCOC(C)=O
inactive: [1] | [2] | [3] | [5] | [6] | [15]

ClC1=C(Cl)[C@]2(Cl)[C@@H]3[C@@H](Cl)[C@H]4O[C@H]4[C@@H]3C1(Cl)C2(Cl)Cl
inactive: [1] | [2] | [3] | [4] | [16] | [12] | [6]
active: [5] 36.5 µM

Cc1cc(O)ccc1Cl
active: [4] 40.4 µM | [11] 24.3 µM
inactive: [1] | [2] | [3] | [5] | [8] | [9] | [16] | [10] | [13] | [6]

c1ccc(-c2ccccc2)cc1
inactive: [1] | [2] | [4] | [5] | [17] | [8] | [18] | [16] | [10] | [15]

ClC1=C(Cl)[C@]2(Cl)[C@@H]3[C@@H]4C[C@@H]([C@H]5O[C@@H]45)[C@@H]3[C@@]1(Cl)C2(Cl)Cl
inactive: [1] | [2] | [5] | [16] | [6]
active: [3] 17.6 µM | [4] 5.89 µM

Clc1ccc(C(Cl)(Cl)Cl)cc1
inactive: [1] | [2] | [19] | [5] | [18] | [16] | [12] | [6]

CCC(C)(CC)c1cc(NC(=O)c2c(OC)cccc2OC)on1
inactive: [1] | [2] | [5] | [8] | [20] | [9] | [13] | [15]
active: [3] 0.977 µM

From PubChem BioAssay (EPA / NIEHS)
